# C2C12 statin = suppression of simvastatin myotoxicity. rescue of ATP level, % at 7.49 µM. hit rate 0.78% among 330,000. C2C12 myotubes + simvastatin, ATP luminescence, 48 h; scaled: DMSO 0, geranylgeraniol control 100. AID 602340;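 active = mean ATP rescue above about 67%, or every replicate alone reaching that limit, limit read from the data, passing the limit was not always enough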;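 also: myotubes were challenged with 10 µM simvastatin during compound exposure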
# PAX8 reporter = PAX8 transcriptional activity inhibition; RMG-I TPO-luciferase reporter, SteadyGlo, 24 h; inhibition, % at 12.6 µM; hit rate 1.2% among 360,000; AID 652154;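 active = mean replicate inhibition at least 60% with every replicate also reaching 60%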;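 also: luciferase light reporting Pax8 driven TPO promoter activity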
# EWS-Fli inh = blocks EWS/Fli oncoprotein-driven transcription; hit rate 0.67% among 350,000; AID 651661; inhibition, % at 12.6 µM; A673 NR0B1-luciferase reporter, viability-normalised;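 active = mean inhibition of at least 50% after viability correction, with every replicate also passing that limit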;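 also: firefly luciferase signal divided by Alamar Blue viability fluorescence both relative to DMSO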
# INS-1E GSIS act = GLuc luminescence reporter in INS-1E cells, primary screen for activators of glucose-dependent secretion of insulin. INS-1E GLuc reporter insulin secretion, 2-3 h. activation, % at 16.6 µM. hit rate 0.61% among 370,000;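 active = lowest replicate activation of at least 40%, so every replicate reaches that level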
# miR-122 sensor = miR-122 inhibition in Huh7 cells. Huh7 miR-122 Renilla luciferase sensor, 48 h; neutral wells = 0, positive control = 100. activation (reporter increase), % at 12.5 µM. hit rate 0.3% among 340,000;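 active = mean replicate activation score at least 90 and every replicate individually at or above 90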;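 also: higher luciferase means less miR-122 activity so hits act as miR-122 inhibitors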
# Env fusion inh = inhibitors of HIV Env-mediated cell fusion | hit rate 1.1% among 360,000 | inhibition, % at 12.3 µM | HeLa-JRFL Env/CEM21 cell fusion, luciferase;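 active = mean replicate inhibition score of at least 50 and every replicate individually at or above 50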
# Hits are given with their value; - = inactive; ? = inconclusive; . = not tested or not shown; + = active, no number; ! = repeats disagree; [ ] = another dose, or the depositor's remark. A selection: hits, their analogues and other compounds. The true share with any hit is near 3.1%.
SMILES,C2C12 statin,PAX8 reporter,EWS-Fli inh,INS-1E GSIS act,miR-122 sensor,Env fusion inh
CCn1nnc2cc(C(=O)O)ccc21,.,-,-,-,-,-
C[C@@H]1CN([C@H](C)CO)C(=O)c2cc(NC(=O)Nc3ccc(C(F)(F)F)cc3)ccc2O[C@@H](C)CCCCO[C@@H]1CN(C)C(=O)c1ccccc1,.,88,-,-,-,-
CC(C)C[C@@H](CN1CCC[C@H]1CN1C(=O)C(=O)NC[C@@H]1Cc1ccccc1)N1C[C@H](Cc2ccccc2)N(CC2CCCCCC2)C(=O)C1=O,.,65,-,-,.,-
Cc1ccc(S(=O)(=O)Nc2ccc3c(c2)C(=O)N([C@H](C)CO)C[C@@H](C)[C@@H](CN(C)S(=O)(=O)c2ccc(C)cc2)OCCCC[C@H](C)O3)cc1,.,-,-,-,-,-
Cc1ccc(S(=O)(=O)N2CC3(O)CN(C(=O)OC(C)C)N(C(=O)OC(C)C)CC3(OC(=O)NCC3CCCCC3)C2)cc1 (configuration not stated),-,-,-,-,-,72.5
COc1ccc(CCN2C(=O)CSC2=S)cc1OC,-,90.3,-,-,.,-
CC=Cc1ccc2n(c1=O)C[C@@H]1[C@@H](CO)[C@H](C(=O)N[C@H](C)c3ccccc3)[C@H]2N1CC1CC1 (mixture of isomers),-,-,-,-,-,.
Cc1ccc(-c2ccc([C@H]3[C@@H](CO)N4CCCCN(C(=O)Nc5cccc(F)c5)C[C@H]34)cc2)cc1,.,107.7,-,-,-,.
O=C(C[C@@H]1C[C@@H]2c3cc(NC(=O)C4CCC4)ccc3O[C@@H]2[C@H](CO)O1)NCc1ccc(-c2ccccc2)cc1,-,-,-,-,-,-
C[C@@H]1CCCCO[C@@H](CN(C)S(=O)(=O)c2ccc(F)cc2)[C@@H](C)CN([C@@H](C)CO)C(=O)c2cc(NC(=O)Cc3ccccc3)ccc2O1,-,-,-,-,-,-
C[C@@H]1CCCCO[C@@H](CN(C)S(C)(=O)=O)[C@H](C)CN([C@H](C)CO)C(=O)c2cc(NC(=O)c3ccccc3)ccc2O1,-,-,-,-,-,-
COc1ccc(NC(=O)Nc2ccc3c(c2)C(=O)N([C@@H](C)CO)C[C@H](C)[C@H](CN(C)Cc2ccc(C(F)(F)F)cc2)O3)cc1,-,-,-,-,149.5[16.7 µM],-
COC(=O)[C@H]1COC(c2ccc(OCCCO)cc2)=N1,.,-,-,.,.,-
O=C(c1ccc2c(c1)OCO2)N1CCc2ccccc2C1,-,.,.,81.2,-,-
CCOC(=O)CSC1=C(C#N)C(c2ccc(C)o2)CC(=O)N1 (configuration not stated),.,64.7,-,-,-,-
C[C@@H]1CCCCO[C@H](CN(C)Cc2ccc(C(F)(F)F)cc2)[C@H](C)CN([C@H](C)CO)C(=O)c2cc(NS(=O)(=O)c3ccccc3)ccc2O1,.,88.8,-,-,-,?
O=C(C[C@H]1CC[C@H]2[C@@H](COC[C@@H](O)CN2Cc2ccc(Oc3ccccc3)cc2)O1)N1CCCCC1,?,100,-,-,-,.
C[C@@H]1CN([C@@H](C)CO)C(=O)c2cc(NC(=O)Nc3ccc(F)cc3)ccc2O[C@@H](C)CCCCO[C@@H]1CN(C)Cc1ccc(C(F)(F)F)cc1,.,80,-,-,-,-
C[C@@H]1CN([C@H](C)CO)C(=O)Cc2cc(NC(=O)Nc3ccc(C(F)(F)F)cc3)ccc2O[C@@H]1CN(C)S(=O)(=O)c1cn(C)cn1,-,-,-,-,-,-
CCCNC(=O)N1C[C@@H](C)[C@@H](OC)CN(C)C(=O)c2ccc(NC(=O)CC)cc2OC[C@@H]1C,-,-,-,-,.,-
N#Cc1c(C#N)c(SSc2c(C#N)c(C#N)c(N)n2-c2ccccc2)n(-c2ccccc2)c1N,-,-,50.8,-,-,-
COc1ccc(NC(=O)N(C)C[C@H]2Oc3cc(C#CCN(C)C)ccc3S(=O)(=O)N([C@H](C)CO)C[C@H]2C)cc1,-,.,-,-,-,-
CCNC(=O)C[C@@H]1CC[C@@H]2[C@H](COC[C@H](O)CN2C(=O)Nc2ccc(C(F)(F)F)cc2)O1,-,-,-,-,-,-
Cc1sc2ncnc(N3CCCCC3)c2c1C,-,.,-,-,-,.
COc1cccc(S(=O)(=O)N[C@H]2CC[C@H](CCNC(=O)Nc3cc(F)ccc3F)O[C@@H]2CO)c1,-,-,-,-,.,-
SMILES,C2C12 statin,PAX8 reporter,EWS-Fli inh,INS-1E GSIS act,miR-122 sensor,Env fusion inh
Cc1cccc(N(Cc2cc(=O)[nH]c3ccccc23)C(=O)CCl)c1,.,115.2,61.0,-,.,81.6
CC1(C)CC2CC(C)(CN2S(=O)(=O)c2ccc(C(=O)Nc3ccc(S(=O)(=O)N4CCOCC4)cc3)cc2)C1 (configuration not stated),.,83,-,-,.,-
C[C@H]1CN([C@@H](C)CO)S(=O)(=O)c2ccc(C#Cc3ccc(F)cc3)cc2O[C@H]1CN(C)C(=O)NC1CCCCC1,-,78,-,-,-,-
Cc1nc(SCC(=O)Nc2c(C)nn(C)c2C)c2cnn(-c3ccccc3)c2n1,-,.,.,.,-,63.8
COc1cccc(CNC(=O)C2CCCN(S(=O)(=O)c3c(C)n[nH]c3C)C2)c1 (configuration not stated),75,-,.,.,-,-
COc1ccc(S(=O)(=O)Nc2cccc3c2O[C@H](CN(C)C(=O)NC2CCCCC2)[C@H](C)CN([C@@H](C)CO)C3=O)cc1,-,.,-,-,-,.
CCCCCC(=O)N[C@@H](c1ccccc1)[C@@H](O)C(=O)O[C@H]1C[C@@]2(O)[C@@H](OC(=O)c3ccccc3)C3[C@](C)(C(=O)[C@H](OC(C)=O)C(=C1C)C2(C)C)[C@@H](O)C[C@H]1OC[C@@]31OC(C)=O (some centres not stated),-,.,57,-,-,.
C[C@@H]1CN([C@@H](C)CO)C(=O)c2cc(C#Cc3ccccc3)cnc2O[C@H]1CN(C)CC1CCOCC1,-,.,-,-,-,-
Cn1c(=O)c2c(nc(N3CCCCCC3)n2CC(O)COc2ccccc2)n(C)c1=O (configuration not stated),-,.,.,.,-,.
COc1ccccc1-c1cnc2c(c1)C(=O)N([C@H](C)CO)C[C@H](C)[C@@H](CN(C)Cc1ccncc1)O2,-,.,-,-,-,-
CC(=NNC(=S)Nc1ccccc1)c1ccccn1,.,-,-,-,.,-
O=C(COc1ccc(S(=O)(=O)NC2CCCCC2)cc1)NC1CCCC1,-,-,-,-,245,-
O=C(OC1CCOC1=O)c1cc(-c2ccccc2)nc2ccccc12 (configuration not stated),-,-,.,.,-,-
C/C=C/c1ccc([C@H]2[C@@H](CO)N(C(=O)CC)C23CN(S(=O)(=O)CC)C3)cc1,.,-,-,-,.,.
CCOC(=O)C1CCN(S(=O)(=O)c2nc3nc(C)cc(C)n3n2)CC1,104,.,.,.,-,.
CN(c1ccc(C(=O)NCC2CCCO2)cc1)S(=O)(=O)c1ccc(Cl)cc1 (configuration not stated),-,-,-,-,-,-
CN(C)CCOc1ccc(-c2c(-c3ccccc3)sc3ccccc23)cc1,-,80,-,446,-,-
C[C@@H]1CN([C@@H](C)CO)C(=O)c2cc(NC(=O)C3CC3)ccc2O[C@H]1CN(C)C(=O)Nc1ccccc1,-,-,-,-,-,-
CN(C)C(=O)c1ccc(-c2ccc([C@@H]3[C@@H](CO)N(C(=O)Cc4ccccn4)[C@H]3C#N)cc2)cc1,-,-,-,-,.,-
CCOC(=O)[C@H]1[C@H]2COc3ccc(Cl)cc3[C@@H]2N2C(=O)c3cc(Cl)ccc3NC(=O)[C@@]12C,-,-,-,-,-,-
